Measured values published in PubChem BioAssay AID651820 (National Center for Advancing Translational Sciences (NCATS), 2012).
About 12,000 (3.5%) of roughly 340,000 compounds were called active. About 18% were inconclusive and are not listed. The entries come from a sample that favours actives as a whole. Unmarked numbers belong to inactive results. Calls come from the whole dose curve; as a rule, active = well fitted inhibition curve with a large enough effect; inconclusive = small, poorly fitted or top-dose-only effect, or another doubt; inactive = no such curve, though single readings can be large or run the other way.

Assay: qHTS Assay for Inhibitors of Hepatitis C Virus (HCV)
Conditions: Huh7.5.1 HCVcc-Cre infection, luciferase reporter, 44 h; series mostly up to 41.8 µM; activity change, negative = inhibition: at the top concentration
How it was run: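 Cells seeded at 1,000/well and cultured 4 h, then compounds added followed by HCVcc-Cre virus (~0.5 moi). After 44 h further culture, luciferase substrate was added, plates held 15 min at room temperature, and luminescence read for 15 sec.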
% is set by controls: 0 for no effect and ±100 for the full control effect; potency is the fitted concentration of half-maximal effect.

SMILES	activity change, negative = inhibition	Potency
CSCCC(NC(=O)COc1ccccc1)C(=O)OCc1ccc(Cl)cc1 (centres undefined)	25.3%	
O=C(c1cc(-c2ccc(F)cc2)on1)N1CCN(c2ccc(F)cc2)CC1	-27%	
c1ccc2sc(NN=C3CCCC3)nc2c1	-20.9%	
COC(=O)[C@]1(CC(C)C)N[C@H](c2ccc(SC3CCCCC3)cc2)[C@@H]2C(=O)N(C)C(=O)[C@@H]21	3.15%	
CC[C@]12c3[nH]c4ccc(Cl)cc4c3CCN1C(=O)[C@@H](CC(=O)NCCN1CCOCC1)C[C@@H]2C(=O)N1CCN(C(=O)C2CC2)CC1	17.4%	
OC(CN=c1sc2ccccc2n1CC(O)COc1ccccc1)COc1ccccc1 (centres undefined)		11.2 µM (active)
Cc1cc([N+](=O)[O-])c(=O)[nH]c1C	20.7%	
Cc1ccc(C)c(NC(=S)NNC(=O)c2csc(C)c2)c1	8.71%	
Cc1cc(NC(=O)CSCC(=O)NC(C)c2ccccc2)no1 (centres undefined)	2.94%	
O=C(O)C(c1cccs1)C1(O)CCCCC1 (centres undefined)	8.65%	
Cc1ccccc1C(=O)NC(=S)Nc1ccc(N2CCN(C(=O)c3ccccc3)CC2)cc1		11.2 µM (active)
COc1ccc(C2=NN(C(=O)CSc3nnnn3C)C(c3ccco3)C2)cc1 (centres undefined)	0.807%	
COc1ccc(CNC(=O)CN2C(=O)NC3(CCCc4sccc43)C2=O)cc1 (centres undefined)	7.77%	
O=C(NCCCN1CCOCC1)c1cc(-c2cccc(O)c2)on1	11.8%	
CN1CCOC1c1ccc(C2OCCN2C)cc1 (centres undefined)	17.6%	
Nc1ccc2nn(-c3ccc(Cl)cc3)nc2c1	-11.2%	
CCOc1ccc(S(=O)(=O)Nc2cccc(C(=O)NCC3(N4CCCCC4)CCCCC3)c2)cc1		12.6 µM (active)
OC(Cn1c2ccccc2c2ccccc21)C[n+]1ccccc1 (centres undefined)	-23.1%	
CN(C)C(=O)CCc1ccc2c3c([nH]c2c1)[C@]1(CCc2ccccc2)[C@@H](C(=O)N2CCCCC2)C[C@H](CC(=O)NCCC2=CCCCC2)C(=O)N1CC3	12.1%	
CCS(=O)(=O)NCCc1ccc(OC)c(OC)c1	-0.766%	
COc1ccccc1CC(=O)Nc1ccc(S(=O)(=O)N2CCCC2)cc1	-19.2%	
O=C(Nc1ccccn1)C1CCN(S(=O)(=O)c2ccccc2)CC1	-29.9%	

SMILES	activity change, negative = inhibition	Potency
COc1ccc(C2CC(c3cccs3)=Nc3ccccc3S2)cc1OC (centres undefined)		11.2 µM (active)
COc1ccc([C@H]2CC(=O)C=C(/C=C/c3ccc(Cl)cc3)C2)cc1	20.6%	
CC(C)CC[n+]1ccn(C2=C([O-])c3ccccc3C(=O)/C2=N\S(=O)(=O)c2ccccc2)c1		10 µM (active)
Cc1ccc(-c2nc(CS(=O)CC(=O)NC3CCCC3)c(C)o2)cc1 (centres undefined)	-19.2%	
Cc1cccc(OCC(=O)OCC(=O)Nc2ccc(Cl)cn2)c1	10.5%	
O=C(c1cccc(C(=O)N2CCN(c3ccc(F)cc3)CC2)c1)N1CCN(c2ccc(F)cc2)CC1		11.2 µM (active)
CN(c1ccccc1)S(=O)(=O)c1cccc(C(=O)NNC(=O)c2ccncc2)c1	-10.3% [at 8.37 µM]	
COc1ccc2[nH]c3c(=O)n(Cc4ccco4)cnc3c2c1	-22.8%	
Cc1ccc(C)c(NS(=O)(=O)c2cc(Br)cnc2N)c1	3.9%	
Cc1cccc(NC(=S)N2CCC(C(=O)c3ccc(F)cc3)CC2)c1	1.19%	
COc1ccc(NS(=O)(=O)c2ccc(N3CCOCC3)c(NC(=O)/C=C/C(=O)O)c2)cc1	-1.43%	
Clc1ccc(Nc2ncnc3c2nnn3Cc2ccccc2)cc1	2.81%	
Fc1ccccc1COc1cccc2cccnc12	-5.88%	
COC(=O)c1ccc(COc2ccc(/C=C/C(=O)c3ccc(OC)c(CSCC(=O)O)c3)cc2OC)cc1	-18.3%	
COC1=CC(=O)OC(C)(c2ccccc2)C1 (centres undefined)	15.7%	
Nc1ccc(Oc2ccc(Cl)cc2)cc1		7.94 µM (active)
COc1ccc(CCC(=O)N2CCN(S(=O)(=O)c3ccc(OC)cc3)CC2)cc1	-8.57%	
CCN(CC)CCNc1nc(-c2ccc(OC(F)F)cc2)c(C)s1		17.8 µM (active)
CSc1ccc(S(=O)(=O)NC2CCCCC2)cc1	15.8%	
COc1ccccc1-n1cnc2cc(NS(=O)(=O)c3ccccc3)ccc21		22.4 µM (active)
CCOc1ccccc1/C=N/Nc1nc2ccccc2o1		12.6 µM (active)
COc1cc(/C=N\Nc2nc(-c3cccs3)c(NC(C)=O)s2)ccc1O	7.87%	

SMILES	activity change, negative = inhibition	Potency
Cc1nnc(N/N=C/c2ccccn2)[nH]c1=O		3.55 µM (active)
COc1cc(C(=O)NCC(=O)NCCSc2ccc(Br)cc2)cc(OC)c1OC	-19.6%	
Cc1ccc(C)c(NC(=O)C(c2ccccc2)N2CCN(CC(=O)NC3CC3)CC2)c1 (centres undefined)	20.5%	
CCCC(=O)N1CCN(c2nnc(-c3ccc(C)cc3)c3ccccc23)CC1		12.6 µM (active)
CN1CCc2c(sc3c2c(NCc2ccco2)nc2nnnn23)C1		10 µM (active)
O=C(CN1C(=O)C2C3CCC(C3)C2C1=O)Oc1ccc2ccccc2c1 (centres undefined)	16.3%	
CCCCNC(=O)Cn1nc(C)c(S(=O)(=O)N2CCOCC2)c1C	0.679%	
CS(=O)(=O)N(CC(=O)N1CCc2ccccc2C1)c1ccc(Br)cc1	0.897%	
CC(Sc1nncs1)C(=O)NCc1ccc2c(c1)OCO2 (centres undefined)	9.22%	
O=C(NCc1ccccc1Cl)C1CCN(S(=O)(=O)N2CCOCC2)CC1	-1.58%	
Cc1nc2ccccc2c2oc(C(=O)NCCCN3CCC(C)CC3)cc12	-20.7%	
COc1cc(/C=C/C2=CC(C)(C)NC(=S)N2)cc(OC)c1OC	0.519%	
Cc1ccccc1N1CCN(C(=O)c2cccnc2)CC1	1.85%	
O=C(COc1ccc(F)cc1Br)NCC1COc2ccccc2O1 (centres undefined)	-24.9%	
CSCCC(NS(=O)(=O)c1ccc(C)cc1)C(=O)N(C)CC(=O)Nc1ccccc1Br (centres undefined)	-5.06%	
COc1cccc(CNC(=O)CN2C(=O)NC(Cc3ccccc3)(c3ccccc3)C2=O)c1 (centres undefined)	6.36%	
CC(=O)N1c2ccc(S(=O)(=O)N3CCC(C(=O)NC4CCCC(C)C4C)CC3)cc2CC1C (centres undefined)	7.36%	
COc1cc(OC)nc(S(C)(=O)=O)n1	5.26%	
COC(=O)C1=C(C)Nc2ncnn2C1c1cccnc1 (centres undefined)	4.06%	
O=C(CCNC(=O)c1ccc(Br)cc1)Nc1cccc(S(=O)(=O)N2CCCCC2)c1	-9.26%	
